Screening results: PubChem, National Center for Advancing Translational Sciences (NCATS)
In the library only some 13% were active in any assay of this set; here they are far more common.
HCV inhibitor: blocks hepatitis C virus. Huh7.5.1 HCVcc-Cre infection, luciferase reporter, 44 h. Potency, µM (highest dose often 41.8 µM), without a hit: at the highest dose activity change, negative = inhibition, actives largely listed as inhibitors. 340,000 tested, 3.4% active. AID 651820; note: potency is the fitted concentration of half-maximal effect
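After 44 h co-culture of compound, cells and HCVcc-Cre (~0.5 moi), substrate is added for 15 min at room temperature and luciferase measured over 15 sec. Cells were seeded at 1,000/well and pre-cultured 4 h.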
Pf growth 96h: P. falciparum growth inhibition at 96 hours. P. falciparum luciferase reporter growth, 96 h. Potency, µM (top dose mostly 28.7 µM), for the others: top-dose activity change, negative = inhibition, actives largely listed as inhibitors. 320,000 tested, 6.9% active. AID 504834; note: potency is the fitted concentration of half-maximal effect
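Plates of compound plus infected erythrocytes (2% hematocrit, 0.05% parasitemia final) incubate 96 hours, 37 C, 5% CO2. Detection reagent added; reduced luminescence from the parasites' luciferase reporter flags inhibition.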
HCMV antiviral: inhibitors of human cytomegalovirus; HFF cells, HCMV-luciferase reporter, 72 h; stronger effect = lower value; 410,000 tested, 4.5% active; activity change, negative = inhibition, % at 57.5 µM; in the data active = activity change below about -60%; inconclusive = no clear call, values can overlap the other calls; inactive = above about -39%
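Two-dose cell screen: HFF monolayers treated with compounds and infected with luciferase-expressing HCMV at 1 PFU/cell, 72 h at 37C, then lysed for luciferase measurement.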
Pf growth 48h: P. falciparum growth inhibition at 48 hours (one generation). 310,000 tested, 5.9% active. P. falciparum luciferase growth in erythrocytes, 48 h. Potency, µM (doses to about 28.7 µM), for inactives: top-dose activity change, negative = inhibition, usual class: inhibitors; note: potency is the fitted concentration of half-maximal effect
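Compounds are pin-transferred into medium, infected erythrocytes (2% hematocrit, 0.1% parasitemia final) are added, and plates sit one parasite generation at 37 C in 5% CO2. Detection reagent is then added and luminescence measured.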
An asterisk follows results filed as active; ? = inconclusive; / = no result shown. Unless noted, calls come from the whole dose curve; as a rule, active = well fitted inhibition curve with a large enough effect; inconclusive = small, poorly fitted or top-dose-only effect, or another doubt; inactive = no such curve, though single readings can be large or run the other way. % is set by controls: 0 for no effect and ±100 for the full control effect.

SMILES | HCV inhibitor | Pf growth 96h | HCMV antiviral | Pf growth 48h
Cc1cccc(-c2nc(S(=O)(=O)c3ccc(Cl)cc3)c(N3CCCCCC3)o2)c1 | / | / | -5 | /
CCc1ccccc1NC(=O)CN1C(=O)CCn2nc(-c3cccn3C)cc21 | / | / | 6 | /
Cc1nn(C(C)C(=O)NCc2ccc(Cl)cc2)c(=O)c2cc3occc3n12 (centres undefined) | ? | ? | 3 | 23%
COc1ccc(Br)cc1CNC(=O)c1cc(=O)[nH]c2ccc(S(=O)(=O)N3CCCCC3)cc12 | / | / | 1 | /
O=C(OCCOc1ccc(Cl)cc1)c1cc(S(=O)(=O)N2CCCCC2)ccc1N1CCOCC1 | 3.5µM* | / | ? | /
C[C@H](NC(=O)c1nc[nH]c1C(=O)NCCCCCNC(=O)OC(C)(C)C)C(=O)OCc1ccccc1 | 21% | 0% | 27 | 47%
Cc1cc(N2CCN(c3ccccc3Cl)CC2)n2cc(-c3ccccc3)nc2n1 | ? | ? | 14 | ?
CCN(CC(=O)Nc1ccccc1OC)C(=O)c1ccc2[nH]c3c(c2c1)CC(C)CC3 (centres undefined) | 10µM* | ? | -6 | ?
CCOC(=O)C1CCCN(c2c(Nc3cccc(C)c3)c(=O)c2=O)C1 (centres undefined) | 3% | 8.3µM* | -7 | /
O=C(NCCCN1CCOCC1)c1onc(CSc2nc3ccccc3[nH]2)c1C(=O)NCCCN1CCOCC1 | 12% | 74% | -28 | 22%
Cc1cccc(-n2c(-c3csc4ccccc34)n[nH]c2=S)c1 | -12% | -18% | -70* | -11%
CC(C)Cc1nc(N2CCN(C(=O)c3ccco3)CC2)c(C#N)c2c1CCCC2 | 10µM* | -18% | 0 | ?
CCOc1cc(/C=C2/C(=O)ON=C2C)ccc1OCc1ccccc1 | 4% | -8% | 22 | ?
COc1ccc(N2CC(C(=O)N[C@@H](CC(C)C)C(=O)NC3CCCCC3)CC2=O)cc1 (some centres undefined) | 24% | 15µM* | 33 | ?
O=C1C=C(c2ccccc2)CC(c2cccs2)C1n1cnc([N+](=O)[O-])c1 (centres undefined) | 18% | ? | 31 | ?
Cc1nn(Cc2c(F)c(F)c(F)c(F)c2F)c(C)c1NC(=O)c1ccc(COc2ccccc2Cl)o1 | 16µM* | ? | -66* | ?
COc1ccc(-c2cc(C(F)(F)F)nc(N3CCOCC3)n2)cc1OC | 3.2µM* | ? | 4 | ?
CN1/C(=C/C(=O)c2cccs2)Sc2ccccc21 | / | -63% | 265 | /
Cc1ccc(OC(=O)CSc2nnc(CNC(=O)c3ccccc3)o2)cc1 | / | / | -8 | /
Cc1cc(C)c2c(CC(=O)Nc3nnc(CC(C)C)s3)coc2c1 | / | / | 7 | /
Cc1nc(N2CCCC2)ncc1C(=O)Nc1ccc(F)cc1F | / | / | 0 | /
Cc1ccc(NC(=O)CCn2cnc3ccccc3c2=O)cc1 | -11% | ? | -14 | 3%
O=C(O)c1ccccc1NC(=O)N1c2ccccc2Sc2ccccc21 | / | / | -5 | /
CCOc1ccccc1NC(=O)c1ccc(C(=O)Nc2ccccc2OCC)nc1 | -4% | ? | -64* | -5%
CCOc1ccccc1NS(=O)(=O)c1c(-c2ccc(C)cc2)csc1C(=O)OC | / | / | 13 | /
SMILES | HCV inhibitor | Pf growth 96h | HCMV antiviral | Pf growth 48h
COc1cc(CCNC(=O)c2ccc3c(c2)c(C)c(C)n3Cc2cccc(C)c2)cc(OC)c1OC | / | / | -36 | /
COc1ccc2sc(-c3ccccc3OC)c(-c3ccc(OCCN(C)C)cc3)c2c1 | 10µM* | / | 4 | /
CCOc1ccc(/C=C/C(O)=C2/C(=O)N(C)C3(C)CC2c2ccccc2O3)cc1OC (centres undefined) | ? | 20% | -98* | 6.6µM*
COC(=O)[C@@]12CCCCN1[C@H](c1ccc(SC3CCCCC3)c(OC)c1)[C@@H]1C(=O)N(C)C(=O)[C@@H]12 | -5% | 8.3µM* | -8 | 8.3µM*
CC1CCN(S(=O)(=O)c2ccc3c(c2)c(=O)c(C(=O)NC2CCCC2)cn3C)CC1 | 16% | ? | 41 | 35%
O=C(NCC1CCCO1)c1cc(S(=O)(=O)N2CCCCC2)ccc1Cl (centres undefined) | 0% | 18% | -23 | 4%
COCc1cccc(-c2csc(C(NC(C)=O)c3cccc(OC)c3)n2)c1 (centres undefined) | / | / | 9 | /
CCOc1ccc(-c2nc(CCl)cs2)cc1 | 11% | 421% | 3 | 211%
COc1ccc(NC(=O)c2c(C)oc3ccc(O)c(CN4CCN(C)CC4)c23)cc1Cl | / | / | -16 | /
O=C(Cn1nc(C(F)(F)F)cc1C1CC1)NCc1ccccc1F | -14% | 9% | -69* | -4%
Cc1ccccc1-n1ncc2c(SCC(=O)NC3CCCC3)ncnc21 | 4µM* | ? | -72* | ?
Cc1coc2c(C)c3oc(=O)c(CCC(=O)N[C@H](C(=O)O)C(C)C)c(C)c3cc12 | / | / | 15 | /
NS(=O)(=O)c1ccc(CCNCC(=O)N2CCC(Cc3ccccc3)CC2)cc1 | 11µM* | -4% | -61* | 5%
Clc1ccc(OCCN2CCCCC2)cc1Cl | -8% | ? | -27 | -6%
CCN(C(=O)CN1C(=O)NC(c2ccccc2)(c2ccc(C)c(C)c2)C1=O)C1CCS(=O)(=O)C1 (centres undefined) | ? | 13µM* | 14 | ?
C/C(CCN1CCc2nc(-c3ccccc3)c(-c3ccccc3)cc2C1)=N\O[C@@H](C)c1cc(-c2c(C)cc(C)cc2C)no1 | ? | 13µM* | / | ?
CN(C)CCCN1c2ccccc2CCc2ccc(Cl)cc21 | ? | ? | -67* | 13µM*
CCOc1ccccc1CNS(=O)(=O)c1cnc(N)nc1 | / | / | -21 | /
Cc1ccc(C)c(N2CCN(C(=O)CCC(=O)Nc3nnc(CC(C)C)s3)CC2)c1 | 18% | ? | -36 | -12%
Cn1cnc(S(=O)(=O)N2CCC(C(=O)N3CCN(c4cccc(C(F)(F)F)c4)CC3)CC2)c1 | / | / | -32 | /
CCCC(=O)N1CCN(c2nc(CC(C)C)c3c(c2C#N)CCC3)CC1 | ? | 0% | ? | 2.6µM*
Cc1c(Cn2ccnc2)c2ccccc2n1CCC(=O)O | / | ? | / | -11%
COCCNC(=O)Cn1nc(-c2ccccc2OC)ccc1=O | 19% | 66% | -5 | 10%
CCOC(=O)C1=C(CNCc2ccccc2Cl)NC(=O)NC1c1cccc([N+](=O)[O-])c1 (centres undefined) | ? | 0.93µM* | -15 | ?
COc1ccc(OC)c(NC(=O)CN(c2ccccc2OC)S(=O)(=O)c2ccc(C)cc2)c1 | / | / | -100* | /
SMILES | HCV inhibitor | Pf growth 96h | HCMV antiviral | Pf growth 48h
C=CCC(C#N)(c1ccc(OC)c(OC)c1)c1cnccn1 (centres undefined) | -1% | ? | -65* | 13µM*
OCCNc1nc(Nc2ccc(Br)cc2)nc2ccccc12 | ? | ? | -34 | 0.93µM*
Cc1onc(-c2c(F)cccc2Cl)c1C(=O)OCC(=O)NC(c1ccccc1)c1ccccc1 | -19% | / | 10 | 12µM*
CCOC(=O)c1c(NC(=O)CSC2=NN3CCCC(=O)N=C3S2)sc2c1CCCCC2 | 8.9µM* | -3% | 63 | 26%
Cc1ccc(S(=O)(=O)N(C)C)cc1NC(=O)c1ccc(OC(F)(F)F)cc1 | 0% | 23% | 3 | 20%
Cc1ccc(C(C(=O)NC2CCCC2)N(Cc2ccco2)C(=O)CCC(=O)Nc2cc(C)on2)cc1 (centres undefined) | ? | 13µM* | 3 | ?
COc1ccc(C[C@H](N)C(=O)N[C@H]2[C@@H](O)[C@H](n3cnc4c(N(C)C)ncnc43)O[C@@H]2CO)cc1 | 0.32µM* | 0.17µM* | -98* | 0.1µM*
O=[N+]([O-])c1cccc(-c2c(-c3ccccc3)ncc3cc(F)ccc23)c1 | ? | ? | -13 | ?
COC(=O)c1ccccc1NC(=O)CN1CCC(NC(=O)c2ccccc2C)CC1 | -25% | -16% | -28 | ?
